# Counter-ions that a name gives are not always drawn.
# Key:
# Settings in all cases: 10 µM; exposure time 6 h
# [1] = system: Danio rerio larvae (5 dpf); assay: difference in excitability vs DMSO (percentage points); higher = more excitable than DMSO
# How it was run: (§1)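 In 96-well plates, 48 wild-type zebrafish larvae aged 5 dpf per compound received 100 µL egg water with library compound at 10 µM final for 6 h. Three hours into this, a 3-h programme of moving lines and 100 ms, 400Hz tones ran at 28.5 ℃ while plates were photographed every 6 s. Z-LaP Tracker scored the behaviours, and each is given as the compound mean minus the vehicle control mean in percentage points.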
# [2] = system: Danio rerio larvae (5 dpf); assay: difference in startle response vs DMSO (percentage points); higher = stronger startle than DMSO
# How it was run: as §1
# [3] = system: Danio rerio larvae (5 dpf); assay: difference in activity during first hour vs DMSO (percentage points); higher = more activity than DMSO
# How it was run: as §1
# [4] = system: Danio rerio larvae (5 dpf); assay: difference in habituation to acoustic stimuli vs DMSO (percentage points); higher = more habituation than DMSO
# How it was run: as §1
# [5] = system: Danio rerio larvae (5 dpf); assay: difference in combined optomotor response to red, green and blue moving lines vs DMSO (percentage points); higher = stronger optomotor response than DMSO
# How it was run: as §1
SMILES,difference in excitability [1],difference in startle response [2],difference in activity during first hour [3],difference in habituation to acoustic stimuli [4],difference [5]
ClC1C(Cl)C(Cl)C(Cl)C(Cl)C1Cl (stereo not given) [γ-Lindane],7.5,11.9,1.64,-7.56,-16.7
C[C@]12CC[C@H](O)CC1=CC[C@@H]1[C@@H]2CC[C@]2(C)C(=O)CC[C@@H]12 [Dehydroepiandrosterone],19,-2.18,-15.8,1.51,6.05
C[N@+]1(CC2CC2)CC[C@]23c4c5ccc(O)c4O[C@H]2C(=O)CC[C@@]3(O)[C@H]1C5 [Methylnaltrexone (bromide)],3.91,-0.955,8.76,7.78,-7.48
O=P1(NCCCl)OCCCN1CCCl (stereo not given) [Ifosfamide],10,-6.24,-5.39,2.26,2.77
O=C1CC[C@@]2(O)[C@H]3Cc4ccc(O)c5c4[C@@]2(CCN3CC2CC2)[C@H]1O5 [Naltrexone (hydrochloride)],12.7,5.18,13.3,2.13,7.87
CN1C[C@H](C(=O)N[C@]2(C)O[C@@]3(O)[C@@H]4CCCN4C(=O)[C@H](Cc4ccccc4)N3C2=O)C[C@@H]2c3cccc4[nH]cc(c34)C[C@H]21 [Dihydroergotamine (mesylate)],16.4,11.9,-6.95,-1.86,2.36
O=c1[nH]c2ccccc2n1C1CCN(CCCC(c2ccc(F)cc2)c2ccc(F)cc2)CC1 [Pimozide],-5.57,7.75,-5.44,-11,-13.5
O=C(O[C@H]1C[C@H]2CC[C@@H](C1)[N+]21CCCC1)C(O)(c1ccccc1)c1ccccc1 [Trospium (chloride)],-11.2,-0.27,1.73,-0.832,-4.92
C=CCN1CC[C@]23c4c5ccc(O)c4O[C@H]2C(=O)CC[C@@]3(O)[C@H]1C5 [Naloxone (hydrochloride)],12.1,-4.15,1.81,1.98,9.16
Cn1c(CCCC(=O)O)nc2cc(N(CCCl)CCCl)ccc21 [Bendamustine (hydrochloride)],1.71,-1.73,2,-3.41,-1.37
COc1cc([C@@H]2c3cc4c(cc3[C@H](O)[C@H]3COC(=O)[C@H]23)OCO4)cc(OC)c1OC [Podophyllotoxin],12.7,-7.15,-1.85,2.01,7.28
CC(C)C[C@H]1C(=O)N2CCC[C@H]2[C@]2(O)O[C@](NC(=O)[C@@H]3C[C@@H]4c5cccc6[nH]cc(c56)C[C@H]4N(C)C3)(C(C)C)C(=O)N12.CC(C)[C@@]1(NC(=O)[C@@H]2C[C@@H]3c4cccc5[nH]cc(c45)C[C@H]3N(C)C2)O[C@@]2(O)[C@@H]3CCCN3C(=O)[C@H](Cc3ccccc3)N2C1=O.CC(C)[C@H]1C(=O)N2CCC[C@H]2[C@]2(O)O[C@](NC(=O)[C@@H]3C[C@@H]4c5cccc6[nH]cc(c56)C[C@H]4N(C)C3)(C(C)C)C(=O)N12.CCC(C)[C@H]1C(=O)N2CCC[C@H]2[C@]2(O)O[C@](NC(=O)[C@@H]3C[C@@H]4c5cccc6[nH]cc(c56)C[C@H]4N(C)C3)(C(C)C)C(=O)N12 [Ergoloid (mesylates)],8.62,4.7,-1.3,2.76,-3.42
CCOC(=O)c1cncn1[C@H](C)c1ccccc1 [Etomidate],-7.08,15.9,-22.2,-6.98,-19.2
N[C@@H](Cc1ccc(N(CCCl)CCCl)cc1)C(=O)O [Melphalan],10.9,1.5,-4.46,-1.58,7.41
CCN(C(C)=O)c1cccc(-c2ccnc3c(C#N)cnn23)c1 [Zaleplon],-3.98,-8.07,5.81,-1.42,-10.8
C[N+]1(C)[C@@H]2C[C@@H](OC(=O)[C@H](CO)c3ccccc3)C[C@H]1[C@@H]1O[C@@H]12 [Methylscopolamine (bromide)],-2.02,0.0162,-10,-2.49,0.657
CCN(C)C(=O)Oc1cccc([C@H](C)N(C)C)c1 [Rivastigmine (tartrate)],0.964,4.99,-2.5,-3.03,5.01
O=P1(N(CCCl)CCCl)NCCCO1 (stereo not given) [Cyclophosphamide (hydrate)],-1.55,-0.479,2.35,-0.439,2.91
CN1[C@@H]2C[C@@H](OC(=O)[C@H](CO)c3ccccc3)C[C@H]1[C@@H]1O[C@@H]12 [Scopolamine (hydrobromide)],4.44,2.53,-2.69,-4.87,2.89
CN(C)C(=O)Oc1cccc([N+](C)(C)C)c1 [Neostigmine (methyl sulfate)],-10.3,0.754,11.2,5.23,17
C=CCN1C[C@H](C(=O)N(CCCN(C)C)C(=O)NCC)C[C@@H]2c3cccc4[nH]cc(c34)C[C@H]21 [Cabergoline],13.2,-8.8,-4.41,5.57,-3.78
C=CCN1CC[C@]23c4c5ccc(O)c4O[C@H]2[C@@H](OCCOCCOCCOCCOCCOCCOCCOC)CC[C@@]3(O)[C@H]1C5 [Naloxegol (oxalate)],3.05,1.93,7.65,5.19,-4.82
COc1ccc2c(c1)[C@]13CCCC[C@@H]1[C@H](C2)N(C)CC3 [Dextromethorphan (hydrobromide hydrate)],18.6,1.65,-16,-4.55,-8.83
C[C@H](N)[C@H](O)c1ccc(O)c(O)c1 [Levonordefrin],2.43,-2.28,3.36,-5.57,-0.226
N.N.[Cl][Pt][Cl] [Cisplatin],-2.35,-10,-16.8,-5.63,-0.233
C#CCN(C)[C@H](C)Cc1ccccc1 [R-(-)-Deprenyl (hydrochloride)],-5.66,-0.482,-5.84,6.14,1.17

SMILES,difference in excitability [1],difference in startle response [2],difference in activity during first hour [3],difference in habituation to acoustic stimuli [4],difference [5]
COc1cc2c(c(OC)c1OC)-c1ccc(OC)c(=O)cc1[C@@H](NC(C)=O)CC2 [Colchicine],-4.48,-0.112,1.93,2.9,4.29
N[C@@H]1C[C@H]1c1ccccc1 [Tranylcypromine (hydrochloride)],-4.31,-7.1,-15.2,-1.86,1.86
CC(C)C[C@H]1C(=O)N2CCC[C@H]2[C@]2(O)O[C@](NC(=O)[C@@H]3C=C4c5cccc6[nH]c(Br)c(c56)C[C@H]4N(C)C3)(C(C)C)C(=O)N12 [Bromocriptine (mesylate)],22.1,-1.2,30.9,-9.36,-3.6
CN1[C@@H]2CC[C@H]1C[C@@H](OC(=O)C(CO)c1ccccc1)C2 (stereo not given in full) [Atropine],-7.7,-5.16,-10.3,-0.323,-1.56
CC(=O)O[C@H]1C[C@@H]2CC[C@@H]3[C@H](CC[C@@]4(C)[C@H]3C[C@H]([N+]3(C)CCCCC3)[C@@H]4OC(C)=O)[C@@]2(C)C[C@@H]1[N+]1(C)CCCCC1 [Pancuronium (bromide hydrate)],15.9,4.02,-3.48,-0.432,5.41
O=C(O)CCCc1ccc(N(CCCl)CCCl)cc1 [Chlorambucil],12.6,1.74,5.75,-1.6,-10.5
CC[C@@H](C(N)=O)N1CCCC1=O [Levetiracetam],1.51,0.691,2.97,4.14,4.89
C=C1C[C@@H]2[C@H](CC[C@]3(C)C(=O)CC[C@@H]23)[C@@]2(C)C=CC(=O)C=C12 [Exemestane],14.1,0.844,-8.29,-0.126,3.59
CC1=C[C@]23C(=O)[C@@H](C=C(CO)[C@@H](O)[C@]2(O)[C@H]1O)[C@H]1[C@@H](C[C@H]3C)C1(C)C [Ingenol],8.75,2.54,-2.63,4.35,-0.622
NCC1(CC(=O)O)CCCCC1 [Gabapentin],-1.43,8.77,13.9,2.43,6.89
COc1ccc(C(CN(C)C)C2(O)CCCCC2)cc1 (stereo not given) [Venlafaxine (hydrochloride)],16.6,-10.3,-21.1,-5.65,-7.48
CCOC(=O)CC(SP(=S)(OC)OC)C(=O)OCC (stereo not given) [Malathion],21.4,5.73,-5.37,1.62,14.9
CC(C)N(CCC(C(N)=O)(c1ccccc1)c1ccccn1)C(C)C (stereo not given) [Disopyramide],5.49,-1.52,13.6,4.14,9.12
COc1cc2c(cc1OC)C1CC(=O)C(CC(C)C)CN1CC2 (stereo not given) [Tetrabenazine],25.1,3.39,9.5,-2.68,-3.98
CC(O)(CS(=O)(=O)c1ccc(F)cc1)C(=O)Nc1ccc(C#N)c(C(F)(F)F)c1 (stereo not given) [Bicalutamide],-0.599,4.36,0.23,6.4,9.87
CC(NC(C)(C)C)C(=O)c1cccc(Cl)c1 (stereo not given) [Bupropion (hydrochloride)],-1.99,-4.01,-3.52,2.84,-2.98
O=C(O[C@H]1C[N+]2(CCCOc3ccccc3)CCC1CC2)C(O)(c1cccs1)c1cccs1 [Aclidinium (bromide)],-0.582,-8.56,-5.04,-1.38,-3.58
O=[N+]([O-])O[C@H]1CO[C@H]2[C@@H]1OC[C@H]2O[N+](=O)[O-] [Isosorbide Dinitrate],5.95,10.4,2.6,1.13,5
C[N+]1(C)CCCC(OC(=O)C(O)(c2ccccc2)c2ccccc2)C1 (stereo not given) [Mepenzolate (bromide)],0.196,-4.42,2.16,-0.492,-1.25
Nc1ccncc1 [4-Aminopyridine],5.12,6.44,9.5,-2.32,10.7
Nc1ncnc2c1ncn2CCOCP(=O)(O)O [Adefovir],-0.414,3.47,19.5,-0.786,6.79
CN(C)C(=O)Oc1ccc[n+](C)c1 [Pyridostigmine (bromide)],-1.66,-2.73,-1.82,4.7,2.09
Cc1cccc([C@H](C)c2c[nH]cn2)c1C [Dexmedetomidine (hydrochloride)],3.34,6.43,-24.1,-7.14,-16.9
NCC(CC(=O)O)c1ccc(Cl)cc1 (racemic) [(±)-Baclofen],-0.88,5.35,13.9,-0.192,6.84
CC(N)Cc1ccc(O)cc1 (stereo not given) [4-hydroxy Amphetamine (hydrochloride)],2.21,-1.49,5.37,0.612,-2.78

# Reference: the supplement of paper PMC10515830
